Experiment [1] concerns the target Acetylcholinesterase (Homo sapiens) (UniProt P22303). As to the kind of experiment: Acetylcholinesterase (AChE) small molecule antagonists: colormetric cell-based qHTS assay (AID 1347395). Note: nearly all actives have a fitted effect of over 30% in size. Note: potency is the fitted concentration of half-maximal effect. In short, it runs like this:
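AChE inhibition read colorimetrically via DTNB–thiocholine in SH-SY5Y cells. Compound 30 min, substrate 90 min, both 37 C.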
In general terms: qHTS replaces the single test concentration by a dilution series.

For experiment [2] the target is unchanged. Description: Acetylcholinesterase (AChE) small molecule antagonists: enzyme-based qHTS assay (AID 1347397). Note: nearly all actives have a fitted effect of over 55% in size. Note: potency is the fitted concentration of half-maximal effect. The conditions noted are these: Potency: AChE enzyme activity inhibition; outcome: AChE enzyme activity inhibition. In short, it runs like this: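 Absorbance-based detection of thiocholine with DTNB served as the read-out. Recombinant human AChE was exposed to compound for 30 min at RT before a 10 min RT incubation with acetylthiocholine.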

Experiment [3] has the same target. Description: Acetylcholinesterase (AChE) small molecule antagonists: fluorescence cell-based qHTS assay (AID 1347398). Note: nearly all actives have a fitted effect of over 50% in size. Note: potency is the fitted concentration of half-maximal effect. As to conditions: Potency: AChE activity; outcome: AChE activity. A digest of the protocol: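 Fluorimetric cell-based assay: intact SH-SY5Y cells, 30 min compound preincubation at 37 C, acetylthiocholine substrate with thiol probe Thiolite Green, 40 min RT development, fluorescence 490/520 nm.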

Experiment [4] shares this target. Description: Acetylcholinesterase (AChE) small molecule antagonists: enzyme-based qHTS assay with human liver microsomes (AID 1347399). Note: nearly all actives have a fitted effect of over 60% in size. The conditions noted are these: Potency: qHTS inhibition; outcome: qHTS inhibition. A digest of the protocol: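 Recombinant human AChE (50 mU/mL in the enzyme mix) and human liver microsomes (0.25 mg/mL final) were preincubated with compound and NADPH (0.25 mg/mL final) for 30 min at 37 C. Acetylthiocholine/DTNB was then added; thiocholine was read colorimetrically after 10 min at room temperature.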

A number with no mark means an inactive call. Results filed as inconclusive are left out. Calls of active or inactive are those of the source. Calls come from the whole dose curve.
% is set by controls: 0 for no effect and ±100 for the full control effect.

Sequence of Acetylcholinesterase (Homo sapiens) (P22303 whole entry, looked up): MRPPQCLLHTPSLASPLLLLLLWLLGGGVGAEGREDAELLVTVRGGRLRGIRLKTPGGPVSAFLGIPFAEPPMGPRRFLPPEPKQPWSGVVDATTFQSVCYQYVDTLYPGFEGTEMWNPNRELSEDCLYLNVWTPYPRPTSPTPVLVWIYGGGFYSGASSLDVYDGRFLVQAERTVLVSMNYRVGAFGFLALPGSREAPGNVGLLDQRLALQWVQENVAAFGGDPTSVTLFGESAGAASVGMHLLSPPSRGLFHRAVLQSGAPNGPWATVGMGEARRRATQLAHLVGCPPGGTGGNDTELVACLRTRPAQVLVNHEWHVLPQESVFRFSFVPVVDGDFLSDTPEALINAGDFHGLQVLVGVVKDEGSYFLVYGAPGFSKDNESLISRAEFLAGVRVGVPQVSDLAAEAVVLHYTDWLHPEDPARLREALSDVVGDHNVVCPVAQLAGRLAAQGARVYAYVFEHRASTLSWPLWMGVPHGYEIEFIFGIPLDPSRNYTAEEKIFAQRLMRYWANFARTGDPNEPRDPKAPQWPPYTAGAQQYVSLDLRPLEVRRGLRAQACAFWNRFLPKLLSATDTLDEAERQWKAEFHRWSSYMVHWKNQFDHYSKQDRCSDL

Turning to `O=C(O)CONC(=O)c1ccccc1`, the Potency entry in experiment [1], in experiment [2] and in experiment [3] was “inactive” throughout.

`Cc1onc(-c2ccccc2Cl)c1C(=O)N[C@@H]1C(=O)N2[C@@H]1SC(C)(C)[C@@H]2C(=O)O`: the Potency entry in experiment [1], in experiment [2] and in experiment [3] was “inactive” in each case.

Regarding `CCC(C)n1ncn(-c2ccc(N3CCN(c4ccc(OC[C@H]5CO[C@](Cn6cncn6)(c6ccc(Cl)cc6Cl)O5)cc4)CC3)cc2)c1=O` (some centres undefined), the Potency result in experiment [1], in experiment [2] and in experiment [3] was “inactive” each time.

Consider `O=[N+]([O-])c1ccc(O)cc1C(F)(F)F`, for which the Potency result in experiment [1], in experiment [2] and in experiment [3] was “inactive” in each case.

Regarding `Nc1c(CC(=O)O)cccc1C(=O)c1ccc(Br)cc1`, the Potency result in experiment [1], in experiment [2] and in experiment [3] was “inactive” throughout.

In the case of `c1coc(CNc2ncnc3nc[nH]c23)c1`, the Potency result in experiment [1], in experiment [2] and in experiment [3] was “inactive” throughout.

Turning to `CC[C@]12CCCN3CCc4c(n(c5ccccc45)C(=O)C1)[C@@H]32`, the Potency result in experiment [1], in experiment [2] and in experiment [3] was “inactive” throughout.

Turning to `C[N+]1(C)CCC(OC(=O)C(O)(c2ccccc2)C2CCCC2)C1` (centres undefined), the Potency result in experiment [1], in experiment [2] and in experiment [3] was “inactive” in each case.

As for `O=C1c2c(O)ccc([N+](=O)[O-])c2C(=O)c2c([N+](=O)[O-])ccc(O)c21`, the Potency in experiment [1] is 0.789 µM (active); in experiment [2] it was 25 µM (active); in experiment [3], 8.86 µM (active).

Consider `COC(Cc1ccccc1)OC`, for which the Potency result in experiment [1], in experiment [2] and in experiment [3] was “inactive” each time.

As for `COc1ccc(Br)c(C)c1`, the Potency result in experiment [1], in experiment [2] and in experiment [3] was “inactive” in each case.

As for `COc1ccccc1N1CCN(CCCCNC(=O)c2ccc(-c3ccc(C(C)=O)cc3)cc2)CC1`, the Potency result in experiment [1], in experiment [2], in experiment [3] and in experiment [4] was “inactive” each time.

Consider `N#[N+]c1ccc2c(S(=O)(=O)[O-])cccc2c1O`, for which the Potency result in experiment [1], in experiment [2] and in experiment [3] was “inactive” throughout.

With `COc1cc(Cc2cnc(N)nc2N)cc(OC)c1OC`, the Potency result in experiment [1], in experiment [2] and in experiment [3] was “inactive” throughout.

For the compound `O=C(NS(=O)(=O)/C=C/c1ccccc1)c1ccc(F)cc1Cl`, the Potency result in experiment [1], in experiment [2] and in experiment [3] was “inactive” in each case.

As to `CCCC(=O)O[C@]1(C(=O)CO)CC[C@H]2[C@@H]3CCC4=CC(=O)CC[C@]4(C)[C@H]3[C@@H](O)C[C@@]21C`, the Potency entry in experiment [1], in experiment [2], in experiment [3] and in experiment [4] was “inactive” throughout.

Turning to `CCC(=O)OC(C)c1ccccc1` (centres undefined), the Potency entry in experiment [1], in experiment [2], in experiment [3] and in experiment [4] was “inactive” in each case.

Turning to `[O-]/[N+](=N\O)c1ccccc1`, the Potency entry in experiment [1], in experiment [2], in experiment [3] and in experiment [4] was “inactive” each time.

In the case of `COC(=O)C1=C(C)NC(C)=C(C(=O)OC)C1c1ccccc1[N+](=O)[O-]`, the Potency entry in experiment [1], in experiment [2] and in experiment [3] was “inactive” each time.

`CN(C)CCCN1c2ccccc2Sc2ccc(C(F)(F)F)cc21`: the Potency result in experiment [1], in experiment [2] and in experiment [3] was “inactive” in each case.

In the case of `Cn1cnc2c(=O)[nH]c(N)nc21`, the Potency result in experiment [1], in experiment [2] and in experiment [3] was “inactive” in each case.

As to `FC(F)(F)c1cccc(Cl)c1`, the Potency result in experiment [1], in experiment [2], in experiment [3] and in experiment [4] was “inactive” throughout.

For the compound `C[C@]12C=CC(=O)C=C1[C@@H](F)C[C@@H]1[C@@H]2[C@@H](O)C[C@@]2(C)[C@H]1CC[C@]2(O)C(=O)CO`, the Potency entry in experiment [1], in experiment [2], in experiment [3] and in experiment [4] was “inactive” throughout.

Turning to `CCC(C(=O)OCCN1CCOC(c2ccccc2)C1C)c1ccccc1` (centres undefined), the Potency entry in experiment [1], in experiment [2], in experiment [3] and in experiment [4] was “inactive” throughout.

Turning to `COc1cc(NCc2ccc3nc(N)nc(N)c3c2C)cc(OC)c1OC`, the Potency in experiment [1] was 8.71 µM (active); in experiment [2] it was 30.9 µM (active); in experiment [3], 3.09 µM (active).

For the compound `CC(C)(C)NCC(O)c1ccc(O)c(CO)c1` (centres undefined), the Potency entry in experiment [1], in experiment [2] and in experiment [3] was “inactive” throughout.

In the case of `Cc1ccc(/C(=C\CN2CCCC2)c2ccccn2)cc1`, the Potency result in experiment [1], in experiment [2] and in experiment [3] was “inactive” in each case.

With `CC(C)(C)NC(=O)[C@@H]1C[C@@H]2CCCC[C@@H]2CN1C[C@@H](O)[C@H](Cc1ccccc1)NC(=O)[C@H](CC(N)=O)NC(=O)c1ccc2ccccc2n1`, the Potency entry in experiment [1], in experiment [2] and in experiment [3] was “inactive” each time.

Regarding `CCN[C@@H]1C[C@H](N)[C@@H](OC2OC(CN)=CCC2N)[C@H](O)[C@H]1O[C@H]1OC[C@](C)(O)[C@H](NC)[C@H]1O` (some centres undefined), the activity, negative = inhibition in experiment [1] was 0.264% [at 0.435 µM]. Further, the activity change, negative = inhibition is 0.139% [at 0.435 µM] in experiment [2] and 7.61% [at 0.439 µM] in experiment [3].

For the compound `Oc1cc2ccccc2cc1O`, the Potency entry in experiment [1], in experiment [2] and in experiment [3] was “inactive” throughout.

For `CN(C)C(=O)C(CCN1CCC(O)(c2ccc(Cl)cc2)CC1)(c1ccccc1)c1ccccc1`, the Potency result in experiment [1], in experiment [2] and in experiment [3] was “inactive” throughout.

`CC(=O)Oc1ccc(C)cc1`: the Potency result in experiment [1], in experiment [2] and in experiment [3] was “inactive” in each case.

In the case of `O=S(=O)(c1cccc2cnccc12)N1CCCNCC1`, the Potency result in experiment [1], in experiment [2] and in experiment [3] was “inactive” each time.

As for `CCCCCCCCCCCCCCC(=O)O`, the Potency entry in experiment [1], in experiment [2] and in experiment [3] was “inactive” throughout.

Source of the values: PubChem BioAssay (Tox21).
